KB-3-1 cytotox: qHTS assay for MDR1-selective chemotherapeutics: Primary screen using the parental adenocarcinoma cell KB-3-1; KB-3-1 viability, CellTiter-Glo ATP luminescence, 72 h; Potency, µM (highest dose often 46.1 µM), usual class: cytotoxic; hit rate 1.4% among 400,000; further: nearly all actives have a fitted effect of over 60% in size
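72 h, 37 °C compound treatment of KB-3-1 parental cells; CellTiter-Glo added, 10 min, luminescence read. Data corrected against DMSO-only plates and normalized before curve fitting.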
SW480 rerep: A quantitative high throughput screen for small molecules that induce DNA re-replication in SW480 colon adenocarcinoma cells; SW480 DNA re-replication, Hoechst DNA content imaging, 48 h; Potency, µM (titrated, usually from 46.1 µM), actives largely listed as activators; hit rate 1.8% among 340,000; AID 624297, 2012; further: nearly all actives have a fitted effect of over 55% in size
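Per well, 250 cells were exposed to pinned compound for 48 hr. Nuclear DNA was visualised with Hoechst (40 min, 37 C) and total object intensity recorded by fluorescence scanning.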
ELG1 DNA repair: qHTS screen for small molecules that inhibit ELG1-dependent DNA repair in human embryonic kidney (HEK293T) cells expressing luciferase-tagged ELG1 | HEK293T ELG1-luciferase reporter, luminescence, 16 h; DNA damage induced by 5-fluorouridine | Potency, µM (titrated, usually from 46.1 µM), usual class: inhibitors | hit rate 2.3% among 330,000; further: nearly all actives have a fitted effect of over 55% in size
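5-Fluorouridine DNA damage + compound/DMSO, 2,000 cells/well, 16 h, 37 °C/5% CO2. ONE-Glo, 30 min RT, luminescence. Readout = decrease in reporter signal.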
MCF10A rerep: A quantitative high throughput screen for small molecules that induce DNA re-replication in MCF 10a normal breast cells. MCF 10A DNA re-replication, Hoechst nuclear intensity, 48 h. Potency, µM (titrated, usually from 46.1 µM), hits mostly activators. hit rate 2.9% among 350,000; further: nearly all actives have a fitted effect of over 50% in size
KB-V1 cytotox: qHTS assay for MDR1-selective chemotherapeutics: Primary screen using the drug-selected MDR subline cells KB-V1. AID 1347076, 2019. Potency, µM (doses to about 46.1 µM), actives largely listed as cytotoxic. hit rate 3.4% among 400,000. KB-V1 MDR cells viability, CellTiter-Glo, 72 h; further: nearly all actives have a fitted effect of over 60% in size
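In this primary screen, KB-V1 cells overexpressing P-gp are incubated with library compounds (lowest to highest concentration) for 72 h at 37 degrees C before a luminescent ATP viability read.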
Numbers stand for hits; i = inactive; ? = inconclusive; nt = no result shown; [ ] = another dose, or the depositor's remark. The list is not random: actives were taken first. Their share in the collection is about 8.2%. The call rests on the fitted dose curve; in most records, active means well fitted curve in the direction sought with a large enough effect; inconclusive means small, poorly fitted or top-dose-only effect, or another doubt; inactive means no such curve, though single readings can be large; an effect the other way counts as inactive or inconclusive.

SMILES | KB-3-1 cytotox | SW480 rerep | ELG1 DNA repair | MCF10A rerep | KB-V1 cytotox
CC(C)CCOc1ccc(-c2c(=O)n(OCc3ccc([N+](=O)[O-])cc3)c3ccccc3[n+]2[O-])cc1 | i | ? | i | 1.84µM | ?
O=C1C2C(c3ccccc3)C=CC(c3ccccc3)C2C(=O)N1CCO (stereo not drawn) | i | i | i | i | i
CC(C)(C)c1ccc(NC(=O)CON=C(N)c2ccccc2)cc1 | i | 0.29µM | i | i | i
COc1ccc(CN2CCNC(=O)C2CC(=O)NCCCC2CCCC2)c(F)c1 (stereo not drawn) | nt | i | i | i | nt
O=C(COC(=O)C1=COCCO1)NC1CCCCC1 | i | i | ? | i | i
c1ccc(CNc2nnnn2-c2ccccc2)cc1 | ? | i | ? | i | 20.6µM
Cc1ccc(CS(=O)(=O)Cc2ccc(C(=O)NCCc3ccc(Cl)cc3)o2)cc1 | i | nt | nt | nt | ?
CC1(C(=O)NS(=O)(=O)Cc2cccc(Cl)c2)CCN1C(=O)Cc1cccs1 (stereo not drawn) | i | nt | nt | nt | i
CCn1cc(C(=O)Nc2cccc(NC(C)=O)c2)c2cc(OC)c(OC)cc2c1=O | i | i | ? | i | i
OC(c1ccc(F)cc1)c1nc(-c2cccc(F)c2)cs1 (stereo not drawn) | i | nt | nt | nt | i
Cc1ccc2nc(-c3ccc(NC(=O)C4CCCO4)cc3)[nH]c2c1 (stereo not drawn) | i | i | ? | i | 9.2µM
CCn1c(SCC(=O)NCc2cccs2)nnc1-c1ccncc1 | i | i | i | i | i
COc1ccc(CNC(=O)CSc2nc(-c3ccc(OC)c(OC)c3)cc(C(F)(F)F)n2)cc1 | i | nt | nt | nt | i
Nc1ncnc2nc(SCc3ccc(Cl)cc3Cl)[nH]c12 | ? | i | ? | ? | ?
O=C(CSC1CS(=O)(=O)c2cc([N+](=O)[O-])ccc21)NNC(=O)c1ccccc1 (stereo not drawn) | i | 9.2µM | i | ? | i
CN(C)c1ccc(/C=C/c2ccc3c4ccccc4ccc3[n+]2-c2ccccc2)cc1 | 0.29µM | i | 1.5µM | ? | 9.2µM
CCN1CCN(c2cccc(Nc3nn4c(=O)c5ccccc5nc4s3)c2)CC1 | i | nt | nt | nt | i
Cn1ncc2c(Nc3ccc(O)cc3)nc(Cl)nc21 | i | i | ? | i | i
O=C(c1ccc(S(=O)(=O)Nc2ccccc2F)cc1)N1CCN(c2ccccc2O)CC1 | i | i | i | i | ?
Cc1ccc(-n2c(C)cc(C(=O)CSc3nncs3)c2C)cc1 | 23µM | i | ? | i | ?
Cc1cc(OCCCCNC(C)C)cc(C(C)C)c1 | i | ? | i | ? | 21µM
O=S(Cc1ccccc1)CC(O)(c1ccc(Cl)cc1)c1ccc(Cl)cc1 (stereo not drawn) | ? | ? | i | ? | 21µM
Cc1ccc2nc(-c3cccnc3)cc(C(=O)Nc3ccccc3[N+](=O)[O-])c2c1 | nt | ? | i | 14.6µM | nt
Cc1ccc(C(C)C)c(OCC(=O)Nc2sc3c(c2C#N)CC(C)(C)NC3(C)C)c1 | i | ? | i | ? | i
CN(C)S(=O)(=O)c1ccc(Cl)c(NC(=O)CN2CCN(Cc3ccc4c(c3)OCO4)CC2)c1 | ? | i | 20.6µM | ? | 14.6µM
SMILES | KB-3-1 cytotox | SW480 rerep | ELG1 DNA repair | MCF10A rerep | KB-V1 cytotox
CCNC(=O)C1(C)CCCN(C(=O)c2cc(C)nn2C(C)(C)C)C1 (stereo not drawn) | i | nt | nt | nt | i
CC(C)OCc1cc(CN2CCN(c3ccccc3)CC2)c(O)c2ncccc12 | ? | nt | nt | nt | 6.5µM
COc1ccc(-c2cc3nc(C)cc(N4CCN(C(=O)c5ccoc5)CC4)n3n2)cc1 | i | nt | nt | nt | ?
Cc1sc2ncnc(NCCc3ccc(S(N)(=O)=O)cc3)c2c1C | i | i[9.22 µM] | 18.4µM | i | i
O=C(Nc1ccccc1)c1nn(-c2ccccc2)c(=O)cc1C(F)(F)F | i | i | i | i | i
O=c1c2c(nc3c(-c4ccccc4)c[nH]n13)CCCC2 | 21µM | i | i | i | ?
